# ± gives the standard deviation of the averaged measurements. In all, about 33,000 sequences were measured (“E-score (rank enrichment, -0.5 to 0.5)”: median about -0.0028, highest 2% from about 0.23 on). The sample holds the highest values, similar sequences and a random draw of the others, so the mix is not that of the screen.
# Tested on: 2Sb-muMax20 (muMax20 with two 1,3-bis(methyl)benzene Cys staples, A13C/A17C and Q88C/A92C, C-terminal Lys)
# Experiment: PBM 8-mer E-score (E-score (rank enrichment, -0.5 to 0.5)); higher = stronger preferential binding
# Description: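 Protein binding microarray (universal PBM chip covering all 10-mers in fixed probe flanks) with chemically synthesized human Max(13-93) bHLH-LZ analogs (not full-length Max) bearing noncanonical residues (hArg, Tha, Aib, Nle at 65) and aromatic Cys staples. Read-out per 8-mer (and its reverse complement): E-score (rank-based enrichment, -0.5 to 0.5) and Z-score of median probe intensity.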
row,Sequence,PBM 8-mer E-score
1,CCGTGCAA,-0.0691 ± 0.042
2,ATATATCC,0.24 ± 0.015
3,CCTTACTA,0.0233 ± 0.037
4,AAACCCTG,0.029 ± 0.12
5,AGATTTTG,0.0113 ± 0.012
6,AGTACGTG,0.0987 ± 0.039
7,GCACGGTA,-0.226 ± 0.0061
8,TGAATGCA,0.167 ± 0.015
9,AACAATTC,0.141 ± 0.011
10,CTATGGTC,-0.0714 ± 0.011
11,AGTAGGGG,0.306 ± 0.0088
12,ACGCATAG,-0.0652 ± 0.023
13,CCTGTTAG,-0.0682 ± 0.013
14,ATCTTGTA,-0.0155 ± 0.031
15,CAACCCAA,-0.0401 ± 0.029
16,ACGACGAC,-0.124 ± 0.0076
17,GAAAACGA,-0.0116 ± 0.016
18,AAGGGGCG,0.0188 ± 0.025
19,ACGTTATG,0.2695 ± 0.0015
20,AATAGGAA,-0.0166 ± 0.01
21,AGCGAAGA,-0.0699 ± 0.084
22,ACGAACTG,-0.134 ± 0.02
23,AGACCATG,-0.149 ± 0.029
24,TGTTATAA,0.261 ± 0.021
25,ACACTGCA,-0.0884 ± 0.039

row,Sequence,PBM 8-mer E-score
1,AACGTGCA,0.0984 ± 0.068
2,ATAATGTG,0.159 ± 0.037
3,CCCCACCA,0.162 ± 0.035
4,AATAAGTG,0.17 ± 0.066
5,GTTGTCCA,0.00715 ± 0.051
6,AGGGGCCA,0.0356 ± 0.053
7,CCTAAACC,0.0137 ± 0.051
8,AAATATTC,0.124 ± 0.084
9,AGTGGGTC,-0.178 ± 0.017
10,CCACAGAG,-0.0457 ± 0.076
11,TATATATA,0.326 ± 0.048
12,GCAGCTAC,-0.158 ± 0.016
13,CAGACACG,-0.0916 ± 0.036
14,ACTCCGAC,-0.182 ± 0.046
15,GCCCCCCC,-0.18 ± 0.13
16,CTTAATGA,0.0296 ± 0.046
17,ACTGCGCC,-0.18 ± 0.0093
18,CTGTTAAC,0.105 ± 0.041
19,ATTGGCTG,-0.0784 ± 0.03
20,CTATTTCC,0.259 ± 0.0072
21,GGGTTGTA,0.0272 ± 0.0033
22,ATTTGGGG,0.267 ± 0.0073
23,TAGGTATA,0.138 ± 0.011
24,AGCGCCTG,-0.212 ± 0.01
25,AGAAACAA,0.252 ± 0.0078

row,Sequence,PBM 8-mer E-score
1,CACGAGAA,-0.0119 ± 0.064
2,CCCACCCG,0.335 ± 0.042
3,CCATTCCG,-0.0949 ± 0.02
4,AGCGATCA,-0.298 ± 0.021
5,ACGCCCCG,-0.046 ± 0.025
6,CGTCCGAA,-0.121 ± 0.017
7,AAACCGGG,0.0468 ± 0.0036
8,ACTTCAGA,-0.161 ± 0.095
9,CGGGAGGC,-0.24 ± 0.032
10,ACTTGGGC,0.0763 ± 0.039
11,CGCCTTCC,-0.134 ± 0.085
12,ACTATAGC,-0.0113 ± 0.072
13,GAACTATC,0.0395 ± 0.014
14,CACATTCC,-0.108 ± 0.075
15,TAACGTAA,-0.00578 ± 0.0029
16,GCGAGACA,-0.0901 ± 0.089
17,GCATGTAC,0.172 ± 0.024
18,GATAGGGA,-0.111 ± 0.072
19,CGATAACG,-0.0616 ± 0.034
20,ACGATAGG,0.245 ± 0.015
21,CCGATAGC,-0.195 ± 0.0074
22,ATTATACC,0.237 ± 0.011
23,AAACCGTG,-0.0746 ± 0.026
24,AATTAATT,0.167 ± 0.077
25,GGAAGTAA,0.262 ± 0.0039

row,Sequence,PBM 8-mer E-score
1,TAGTAGAA,-0.0551 ± 0.015
2,GGGCCAGA,-0.122 ± 0.054
3,AGTACGTA,0.183 ± 0.018
4,ATTAGTCA,0.172 ± 0.041
5,CTATCCCC,0.121 ± 0.0091
6,AACGAGAA,0.238 ± 0.04
7,CCACCCAC,0.239 ± 0.045
8,TCCTAAGA,-0.186 ± 0.031
9,ATAAACGA,0.233 ± 0.029
10,TATCTTGA,0.163 ± 0.012
11,CGCCACAC,-0.107 ± 0.0099
12,AATTAAGT,0.24 ± 0.005
13,AATCCTGT,0.0436 ± 0.00074
14,TCCCCAAA,0.372 ± 0.029
15,ATAAGACC,0.114 ± 0.078
16,CCGCACTA,-0.0974 ± 0.0081
17,CAAAACTA,0.062 ± 0.059
18,CAACCCTA,0.019 ± 0.059
19,ATTCTGAA,0.0149 ± 0.024
20,ACATACAG,0.188 ± 0.014
21,GCATATGA,0.174 ± 0.045
22,ATTTTGTG,0.0967 ± 0.078
23,ACTAGTAG,0.113 ± 0.013
24,AACCATAC,-0.0703 ± 0.11
25,GGATCTAC,-0.141 ± 0.02

row,Sequence,PBM 8-mer E-score
1,CGTCAATA,-0.0166 ± 0.034
2,CGTCGCGC,-0.0442 ± 0.0083
3,CATTCGAG,0.0428 ± 0.017
4,CAATACAC,0.0179 ± 0.049
5,TAGCTACA,0.0611 ± 0.017
6,AGATTATG,-0.0162 ± 0.068
7,AACATGTG,0.344 ± 0.044
8,CCCCACAC,0.19 ± 0.13
9,CTAGGCAA,-0.167 ± 0.047
10,GAACATGC,0.136 ± 0.0025
11,TATGATAA,0.0883 ± 0.068
12,AAGCCTGA,-0.17 ± 0.034
13,ATATAGCA,0.175 ± 0.016
14,AATGGTAT,0.157 ± 0.044
15,AGTGGGCG,0.237 ± 0.019
16,ATAAGGTA,0.132 ± 0.044
17,AAGTTAAC,0.233 ± 0.052
18,AGGAATGA,0.00801 ± 0.012
19,ATAATTAA,0.141 ± 0.023
20,TATAACCA,0.125 ± 0.024
21,ACCCCAAG,0.271 ± 0.016
22,CATCCCAG,-0.121 ± 0.0081
23,CTCTACTA,0.168 ± 0.024
24,GTTAAGTA,0.0909 ± 0.029
25,GTAGGGGA,0.24 ± 0.067

row,Sequence,PBM 8-mer E-score
1,AATATTCT,0.133 ± 0.011
2,ACAATCGG,-0.076 ± 0.075
3,TATAGCGA,0.0513 ± 0.037
4,CTGTGGTC,-0.235 ± 0.017
5,AACCCAAA,0.0368 ± 0.14
6,CCCCTTCC,-0.0525 ± 0.1
7,ACTTCATA,0.0718 ± 0.0033
8,ATCAGCTA,0.00813 ± 0.027
9,ACAGCAAT,0.0979 ± 0.018
10,GCGCGCGA,0.0594 ± 0.082
11,AGGGTCCC,-0.337 ± 0.0037
12,ATTGCTAG,0.141 ± 0.019
13,CATAACTA,0.0553 ± 0.058
14,AGAAACAC,0.0175 ± 0.091
15,CGCTGTAA,-0.00707 ± 0.013
16,GCTGTCGA,-0.165 ± 0.0033
17,TCCCCACA,0.261 ± 0.055
18,CAGGCAAG,-0.0204 ± 0.051
19,AGGCCACT,0.129 ± 0.0082
20,ATTTTACC,0.147 ± 0.025
21,ACGTGGGG,0.261 ± 0.045
22,CCGTGGAG,-0.106 ± 0.074
23,CATGCGTA,0.2542 ± 0.0016
24,ACCAGGGT,-0.196 ± 0.08
25,CACATGCG,0.124 ± 0.051

row,Sequence,PBM 8-mer E-score
1,AACGTGGG,0.196 ± 0.0051
2,CGGGGTAA,0.19 ± 0.055
3,ATATTTAC,0.22 ± 0.028
4,TCACGTGA,0.439 ± 0.033
5,CGAATGTC,-0.0317 ± 0.0078
6,CGGATTTA,-0.0345 ± 0.005
7,AACATGCT,0.0156 ± 0.11
8,CGATATAA,0.262 ± 0.066
9,GACCCCAC,0.0665 ± 0.09
10,GCCCTCAA,0.0476 ± 0.024
11,GTCCCCGA,0.0628 ± 0.032
12,AATTTATA,0.248 ± 0.02
13,GTATGATA,0.258 ± 0.026
14,AGACTAGG,-0.0528 ± 0.031
15,AAATACAT,0.241 ± 0.058
16,GCGATCGC,0.261 ± 0.0046
17,ACACATAT,0.124 ± 0.021
18,AAAAGTAT,0.083 ± 0.012
19,GCACGCAA,-0.108 ± 0.043
20,ATTTTCCC,0.17 ± 0.024
21,AATTAAAG,0.133 ± 0.025
22,ATATCTTC,0.249 ± 0.029

# From the supplement of paper PMC12636033
